From PubChem
ELG1 repair inh = blocks ELG1-dependent DNA repair in HEK293T cells; HEK293T ELG1-luciferase reporter, luminescence, 16 h; DNA damage induced by 5-fluorouridine; AID 504467; hit rate 2.3% among 330,000; Potency, µM (doses to about 46.1 µM), for inactives: top-dose activity change, negative = inhibition, most hits filed as inhibitors; further: on the % scale 0 is the no-effect control and ±100 the full control effect; nearly all actives have a fitted effect of over 55% in size
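HEK293T cells expressing luciferase-tagged ELG1 (2,000/well) received 5-Fluorouridine plus compound or DMSO for 16 hr at 37 °C. Luciferase was read by ONE-Glo luminescence after 30 min at room temperature.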
NPC1 promoter act = activates the NPC1 promoter; AID 485313; Potency, µM (highest dose often 9.22 µM), for inactives: top-dose activation, most hits filed as activators; hit rate 2.4% among 320,000; Huh7 NPC1 promoter luciferase reporter, 24 h; further: % of control where 0% means no effect; nearly all actives have a fitted effect of over 60% in size
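Compounds in DMSO were transferred onto Huh7 NPC1-luciferase reporter cells pre-incubated 2 h; after 24 h at 37 °C, Amplite reagent was dispensed and luminescence recorded 10 min later.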
FLuc modulator = firefly luciferase modulation, counter-screen for miR-21 project; purified FLuc, Km substrates, luminescence inhibition; hit rate 6.9% among 360,000; Potency, µM (top dose mostly 57.5 µM), inactives show at the highest dose activity change, negative = inhibition, actives largely listed as inhibitors;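 further: plate controls were vehicle for no effect and reference inhibitor for full effect; nearly all actives have a fitted effect of over 55% in size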
Target sequence (P08659 whole entry, looked up): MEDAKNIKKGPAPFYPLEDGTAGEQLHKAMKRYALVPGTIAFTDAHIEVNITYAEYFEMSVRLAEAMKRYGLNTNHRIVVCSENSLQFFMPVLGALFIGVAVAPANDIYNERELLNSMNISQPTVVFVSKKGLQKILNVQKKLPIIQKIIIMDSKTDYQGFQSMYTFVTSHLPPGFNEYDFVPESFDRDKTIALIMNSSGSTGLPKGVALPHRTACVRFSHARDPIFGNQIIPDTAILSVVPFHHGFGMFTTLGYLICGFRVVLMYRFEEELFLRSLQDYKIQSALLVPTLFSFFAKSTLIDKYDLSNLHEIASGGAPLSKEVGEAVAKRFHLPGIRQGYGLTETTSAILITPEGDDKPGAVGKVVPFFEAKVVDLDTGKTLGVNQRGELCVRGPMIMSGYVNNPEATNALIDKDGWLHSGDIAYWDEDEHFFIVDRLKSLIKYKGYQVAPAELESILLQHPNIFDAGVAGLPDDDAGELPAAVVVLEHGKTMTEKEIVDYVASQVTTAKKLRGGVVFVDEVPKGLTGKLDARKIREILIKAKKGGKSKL
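Purified P. pyralis luciferase (10nM final) with 10uM D-luciferin and 10uM ATP (Km levels) in 50mM Tris acetate pH 7.5, 10mM Mg acetate, 0.01% Tween-20, 0.05% BSA; qHTS 6-point titration, ~60 µM downward; luminescence read.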
ELG1 genotox = inducers of genotoxicity in HEK293T ELG1-luciferase cells; Potency, µM (doses to about 46 µM), for the others: top-dose activity change, positive = activation, most hits filed as activators; AID 504466; hit rate 1.3% among 330,000; HEK293T ELG1-luciferase reporter, luminescence, 16 h; further: % of control where 0% means no effect; nearly all actives have a fitted effect of over 60% in size
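HEK293T cells expressing luciferase-tagged ELG1 were treated with compound or DMSO for 16 hr at 37°C. Luciferase activity was then read after 30 min with ONE-Glo at room temperature; rising signal flags genetic stress.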
SMN2 splice up = enhancers of SMN2 splice variant expression. hit rate 2.8% among 210,000. HEK293 SMN2-luciferase splicing reporter, luminescence, 30-36 h. AID 1458. Potency, µM (top dose mostly 46.1 µM), for the others: at the top dose activity change, positive = activation, most hits filed as activators; further: % of control where 0% means no effect; nearly all actives have a fitted effect of over 55% in size
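qHTS luciferase splicing reporter: luminescence rises when SMN2 exon 7 is included in transfected HEK293 cells. Compound exposure lasted 30-36 h at 37C, with 4.5 mM final sodium butyrate as control, followed by a ONE-Glo read.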
Rab9 promoter act = Rab9 promoter activation; Huh7 Rab9 promoter-luciferase reporter, luminescence, 24 h; hit rate 2.8% among 320,000; Potency, µM (highest dose often 9.22 µM), for inactives: top-dose activation, negative = inhibition, actives largely listed as activators; AID 485297; further: % of control where 0% means no effect; nearly all actives have a fitted effect of over 60% in size
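Stable Rab9-luc Huh7, 1500 cells/well, 2 h settle; cmpd in DMSO, 24 h, 37 °C/5% CO2; luciferase reagent 10 min RT; luminescence.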
Active calls of the source: *; ? = inconclusive; · = no result shown; [ ] = remark or other dose. Sampled rows, rich in hits. Any-hit rate of the full collection: about 9.4%. The call rests on the fitted dose curve; in most records, active means well fitted curve in the direction sought with a large enough effect; inconclusive means small, poorly fitted or top-dose-only effect, or another doubt; inactive means no such curve, though single readings can be large; an effect the other way counts as inactive or inconclusive. Potency means the concentration at half of the fitted maximal effect.

SMILES | ELG1 repair inh | NPC1 promoter act | FLuc modulator | ELG1 genotox | SMN2 splice up | Rab9 promoter act
CCCCC(=O)NC(c1ccccc1OC)c1ccc2cccnc2c1O (stereo not given) | ? | -43% | -1% | 1% | · | -50%
COc1ccc(NC(=O)c2sc3nc4c(cc3c2N)CN(C(C)C)CC4)c(OC)c1 | · | · | -10% | · | -59% | ·
NC(=NC1C2CC3CC(C2)CC1C3)Nc1ccc(I)cc1 (stereo not given) | · | · | · | · | -20% | ·
Cc1ccc(C2=NNC(C(O)C(O)C(O)C(O)CO)S2)cc1 (stereo not given) | ? | 2% | 21µM* | ? | -29% | 12%
CC1(C)Cc2c(sc(NC(=O)c3ccc(Br)o3)c2C#N)CO1 | ? | 2.5µM* | 2.4µM* | 22% | 13µM* | 3.5µM*
COc1cccc(NC(=O)CSc2nc(O)c(C/C=C/c3ccccc3)c(=O)[nH]2)c1 | · | · | ? | · | -5% | ·
CCCc1nn(C)c(C(=O)Nc2ccc(C)c(C)c2)c1Cl | ? | ? | 11µM* | ? | 6.3µM* | 3.2µM*
C[C@@H]1O[C@H](O[C@@H]2[C@H](C)O[C@H](O[C@@H]3[C@H](C)O[C@H](O[C@H]4CC[C@]5(C)[C@@H](CC[C@@H]6[C@H]5C[C@@H](O)[C@]5(C)[C@@H](C7=CC(=O)OC7)CC[C@]65O)C4)C[C@@H]3O)C[C@@H]2O)C[C@H](O)[C@@H]1O | · | · | · | · | -82%[20.6 µM] | ·
c1ccc(CCNc2nc(-c3ccccn3)nc3ccccc23)cc1 | 4.1µM* | -17% | ? | -13% | · | -25%
COc1ccc(-n2nc([N+](=O)[O-])c(=NCc3ccc4c(c3)OCO4)n2O)cc1 | ? | 2.2µM* | ? | ? | ? | ?
COc1ccccc1NC(=O)c1sc(-c2ccc(Cl)cc2)cc1N | · | · | -16% | · | -25% | ·
C=CCOc1ccc(CN(C)C(=O)CNC(=O)c2ccc(-c3ccccc3)cc2)cc1 | 23µM* | -10% | -13% | -32% | · | -15%
CC(C)CCNC(=O)CSCc1cnn(-c2ccccc2)c1-n1cccc1 | · | · | -2% | · | · | ·
CCOC(=O)c1c(C)[nH]c(CCC(=O)Nc2c(C)cccc2CC)c1C | · | · | -7% | · | · | ·
COc1ccc(/C=C2\CCC(C3CCCC3)C2=O)c(OC)c1 (stereo not given) | ? | 25% | 21µM* | 8% | · | 13%
CSc1ccccc1NC(=O)c1cnc2n(c1=O)CCS2 | 18% | 10% | -12% | 4% | -8% | 11%
COc1ccccc1NC(=O)c1cc2cc(Br)ccc2cc1O | -17% | 1% | 17µM* | -10% | · | -5%
Cc1ccc(NC(=O)CSc2nncn3c2cc2sccc23)cc1F | · | · | -2% | · | · | ·
O=C(COc1ccc(Cl)cc1)NCC(c1ccco1)S(=O)(=O)c1ccc(Cl)cc1 (stereo not given) | · | · | -11% | · | · | ·
O=C(Nc1cccnc1)c1ccc(Cl)c(Cl)c1 | ? | -2% | ? | 10% | · | 4%
Cc1ccc2nc(-c3ccco3)c(Nc3ccc4c(c3)OCCO4)n2c1 | · | · | 11µM* | · | 8% | ·
O=S(=O)(Nc1cccc(-c2ccc(N3CCOCC3)nn2)c1)c1cc(Cl)ccc1Cl | ? | 19% | 7.6µM* | ? | · | ?
CCOC(=O)c1sc(SCC(=O)Nc2ccc(N(C)C)cc2)nc1N | 6% | -1% | 6µM* | 13% | -7% | -11%
O=C(COC(=O)c1c2c(nc3ccccc13)CCCC2)c1cccs1 | ? | 11% | 11µM* | -8% | -6% | 2%
COc1cc(NC(=O)COc2ccc(-n3ccnc3)cc2)cc(OC)c1 | ? | -10% | -7% | -19% | -28% | -10%
SMILES | ELG1 repair inh | NPC1 promoter act | FLuc modulator | ELG1 genotox | SMN2 splice up | Rab9 promoter act
COc1cc(/C=N/Nc2ccc(Cl)c(C(=O)O)c2)ccc1OCC(=O)N1C(C)CCCC1C (stereo not given) | ? | 0% | ? | 8% | 22% | -2%
O=S(=O)(c1ccc(-c2cn3ccccc3n2)cc1)N1CCOCC1 | 9% | 3% | ? | 11% | -43% | 2%
COc1ccc(CNC(=O)C2CCN(S(=O)(=O)c3ccc4c(c3)CCCN4C(C)=O)CC2)cc1 | · | · | 1% | · | · | ·
Cc1ccc(-n2c(=O)c3c(c4cc(C)ccc4n3C)n(CC(=O)Nc3ccc(F)cc3)c2=O)cc1 | · | · | -2% | · | · | ·
COc1ccc(C2(O)CC3CCC(C2)N3c2cc(C)nc(-c3ccccc3)n2)cc1 (stereo not given) | 18µM* | -1% | -13% | -7% | · | 0%
CCOc1ccc(/C=C(\C#N)C(=O)Nc2ccccn2)cc1 | 20% | 2% | 3.4µM* | 0% | · | 4%
CCN(CC)S(=O)(=O)c1ccc2[nH]c(=O)cc(C(=O)Nc3ccc(C)c(S(=O)(=O)N(CC)CC)c3)c2c1 | 18µM* | -1% | -2% | -5% | -4% | 0%
O=C1Nc2cc(Cl)c(Cl)cc2N(O)N1c1cccc(Cl)c1 | 9% | 0% | -19% | 2% | 26% | -7%
Cc1ccc(C)c(N2CCN(C(=O)CCc3nc(-c4ccccc4)no3)CC2)c1 | 4% | · | · | 2% | · | ·
COC(=O)c1[nH]c2ccccc2c1NC(=O)CN1CCC(C(N)=O)(N2CCCCC2)CC1 | 6.5µM* | -1% | 1% | -2% | ? | -2%
Cc1ccc(C(=O)NNC(=O)c2nn(-c3ccc(F)cc3)ccc2=O)cc1 | 17% | -1% | 15µM* | 1% | · | -6%
CC(C)Oc1ccc(CNC(=O)CCCn2c(=O)c3cccn3c3ccccc32)cc1 | · | · | -4% | · | · | ·
Oc1[nH]c2ccccc2c1C=Nc1ccc2c(c1)OCCO2 | ? | ? | 0.85µM* | ? | · | 1.4µM*
CCOc1ccc(NC(=O)c2cc3c(C)nc4ccccc4c3o2)cc1 | 8.2µM* | -24% | 0% | -31% | -33% | -22%
COC(=O)c1ccnc(SCC(=O)c2ccccc2)c1 | ? | 3.2µM* | 3.8µM* | 15µM* | ? | 2.8µM*
Cc1nc(-c2ccc([N+](=O)[O-])cc2)sc1C(=O)O | ? | 24% | 27µM* | ? | · | ?
Cc1cccc(NC(=O)c2ccc(-c3nc(CSc4ccccc4)c(C)o3)cc2)c1C | · | · | -11% | · | · | ·
COc1ccc(C(=O)C2CCCN(C(=O)c3noc4c3CCCC4)C2)cc1F (stereo not given) | ? | 2% | 4% | -3% | · | -3%
COc1ccc(S(=O)(=O)N2CCC(N3CCN(Cc4ccccc4)C(=O)C3=O)CC2)cc1 | · | · | 1% | · | · | ·
